From PubChem BioAssay AID1645859 (Buhrlage Lab, Dana-Farber Cancer Institute and Novartis …, 2021) come the findings set out here.

Each structure is given as a SMILES string. Screen size: about 47,000 compounds; about 95 (0.2%) were called active. Cut-off read from the data, not from the text of the source: active = inhibition above about 30%; inactive = the rest. The sample as a whole holds a higher share of actives than the screen did.

For orientation: inhibition means the drop in the measured response relative to a control, in per cent.

For the experiment, the target named is Ubiquitin carboxyl-terminal hydrolase isozyme L1 (Homo sapiens) (UniProt P09936). The experiment in a line: inhibitors of human UCHL1 deubiquitinase (AID 1645859). To be noted: purified UCHL1, Ub-rhodamine cleavage fluorescence; at 20 µM; hits give high values.
Chain of Ubiquitin carboxyl-terminal hydrolase isozyme L1 (Homo sapiens) (P09936 whole entry, looked up): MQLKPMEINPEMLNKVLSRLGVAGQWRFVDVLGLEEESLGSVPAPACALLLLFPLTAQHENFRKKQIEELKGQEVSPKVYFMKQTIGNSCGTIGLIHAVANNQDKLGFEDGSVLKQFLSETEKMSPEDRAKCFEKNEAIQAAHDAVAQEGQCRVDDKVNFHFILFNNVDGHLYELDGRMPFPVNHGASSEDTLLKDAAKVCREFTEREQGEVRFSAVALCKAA
Take `CC(=O)c1ccc(S(=O)(=O)Nc2cccc(-c3nc4cccnc4s3)c2C)cc1`: the inhibition is 0.0973% (inactive).

For `Cc1nc2c(c(=O)[nH]1)C(c1ccc(OCc3ccccc3F)cc1)CC(=O)N2` (stereo unspecified), the inhibition was -1.23% (inactive). The figure for `CNCC(=O)N1CCCC(c2nc(C)cc(Nc3cccc(C)n3)n2)C1` (stereo unspecified) is 0.00326% (inactive); for `COc1cccc(C2NC(=O)c3c(sc4c3CCC(C)C4)N2)c1O` (stereo unspecified) it is -0.199% (inactive); for `COc1cccc(CNC(=O)CN2C(=O)CCc3cc(Br)ccc32)c1` it is 3.25% (inactive). Consider `CC(C)Cc1ncc(CCCN=C(N)N)[nH]c1=O`, for which the inhibition was -8.33% (inactive). As for `Cc1ccccc1CN1C(=O)N(c2cccc(F)c2)c2ncccc2S1(=O)=O`, the inhibition is 3.52% (inactive). On to `COc1ccccc1C(=O)NCC(c1ccc2c(c1)CCCN2C)N1CCCC1` (stereo unspecified), for which the inhibition is -73.4% (inactive). Consider `Cc1nn(CCC(=O)Nc2ccccc2F)c(C)c1S(=O)(=O)N1CCOCC1`, for which the inhibition is -2.99% (inactive). The figure for `Oc1cccc2nc3c(O)cccc3nc12` is 28.5% (inactive); for `Cc1ccc(CNC(=O)c2cc(=O)nc3sc(N4CCCC(C)C4)nn23)cc1` (stereo unspecified) it is 0.655% (inactive). As to `COCC(=O)N1CCCC2(COCCN(CCN(C)C)C2)C1` (stereo unspecified), the inhibition was 0.844% (inactive).

On to `CC(=O)c1cccc(NC(=O)CCN(c2cc(C)cc(C)c2)S(=O)(=O)c2ccc(Cl)cc2)c1`, for which the inhibition was 5.56% (inactive). In the case of `Cc1ccc(CN2CN(C3CCN(C(=O)c4ccoc4)CC3)CC2=O)c(C)c1` it was -0.0513% (inactive); in that of `Cc1ccc(S(=O)(=O)N2CCC(c3nc(C(=O)N(C)C)c(C)o3)CC2)c(C)c1`, -3.64% (inactive); in that of `O=C(NC1CCOCC1)N[C@H]1C[C@H]2CN(Cc3ccccc3)Cc3ccccc3CN2C1`, 1.49% (inactive). The figure for `Cc1nn(-c2ccc(Cl)cc2)c2c1C(c1cccc(Br)c1)N1C(=N2)N(C)c2c1c(=O)n(C)c(=O)n2C` (stereo unspecified) is -0.542% (inactive).

Regarding `O=C1COC2(CCN(C(=O)C3(c4ccccc4)CCOCC3)C2)CN1c1ccc(F)cc1` (stereo unspecified), the inhibition was 2.68% (inactive). The figure for `Cc1cc(-c2noc(-c3cc4ccccc4oc3=O)n2)c2ccccc2n1` is -0.979% (inactive); for `Cc1cnn(CC2CCCN2Cc2nc(-c3ccco3)no2)c1` (stereo unspecified) it is -8.36% (inactive); for `O=S(=O)(NC12CC3CC(CC(C3)C1)C2)c1ccc(S(=O)(=O)N2CCCCC2)cc1` it is -1.48% (inactive).

With `O=C(c1ccccn1)N1C[C@@H]2C[C@H]1C[C@@H]2NS(=O)(=O)c1ccccc1`, the inhibition was -1.88% (inactive). In the case of `COc1ccc(C(NC(=O)CN(C)Cc2ccc3c(c2)OCO3)c2ccccc2)cc1` (stereo unspecified) it was 6.51% (inactive). With `O=C(O)C1CCCN1Cc1c(-c2cccs2)nc2ccccn12` (stereo unspecified), the inhibition is -7.21% (inactive).

On to `CCN1CCN(c2ncc(C(=O)Nc3ccc(F)cc3)c(C)n2)CC1`, for which the inhibition is -0.515% (inactive). As to `COc1ccc(C)cc1NC(=O)NC1(c2nc(C)no2)CCCCC1`, the inhibition is -4.28% (inactive). As for `Cc1cc(NC(=O)c2ccc(C(=O)N(C3CCCCC3)C3CCCCC3)cc2)cc(C)c1O`, the inhibition was 4.77% (inactive). In the case of `Cn1cc(N2CCC3(CCN(C(=O)c4ccc(F)cc4)CC3)C2=O)cn1` it was 0.646% (inactive).

For the compound `O=C1N[C@H]2OCCC[C@H]2[C@H](c2cccc(CNC(=O)c3ccon3)c2)N1`, the inhibition is 1.68% (inactive). As to `Cc1nc(C2CCCN2C(=O)c2ccccn2)nc2c1CCCN2Cc1ccccn1` (stereo unspecified), the inhibition is -7.02% (inactive). In the case of `Cc1nc2ccccc2n(CC(=O)NCc2ccc(OC(C)C)cc2)c1=O` it was -4.18% (inactive).
